We go through 63 compounds from PubChem BioAssay AID2417 (National Center for Advancing Translational Sciences (NCATS), 2010).

About 4,300 (3.1%) of roughly 140,000 compounds were called active. Another 21% or so got no clear call; they are omitted. This excerpt belongs to a sample that is enriched for actives. Values without a mark were called inactive.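 How the source made its calls: active means readout at or below -70, meaning at least 70% loss of cells showing the perinucleolar compartment, a nuclear body marking cancer cells; inconclusive means readout between -30 and a set limit; inactive means the rest.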

This test in a line: High Content Assay for Compounds that inhibit the Assembly of the Perinucleolar Compartment.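 Further: plate controls were DMSO wells for no effect and camptothecin positive control wells for full effect.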 Conditions: PC3M PTB-GFP, PNC prevalence imaging, 16 h; at 10 µM; active compounds read low. In short, it runs like this:
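PC3M cells stably expressing PTB-GFP, 750–1000 cells/well, treated 16 h at 37 °C with compound (23 nl of library stock), in duplicate. After paraformaldehyde fixation and Hoechst stain, imaged at 20x; PNC prevalence scored by image analysis.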
As for `O=C(COC(=O)/C=C/c1ccc(S(=O)(=O)N2CCCCCC2)cc1)NCc1ccccc1Cl`, the activity change (PNC), negative = inhibition was 0.0752%.
To `CC(C)(C)NC(=O)Cn1nnc(-c2ccccc2Cl)n1` belongs 25.1%; to `Cc1ccc2nsnc2c1NC(=O)c1ccccc1[N+](=O)[O-]`, -1.05%; to `C/C(CC(=O)Nc1cccc(F)c1)=N\NC(=O)C(=O)NC1CCCCC1`, 0.469%.
Then `Cc1c(NC(=O)Nc2ccccc2Cl)sc(=S)n1C`, with -119% (active); and `CCOC(=O)CC(NC(=O)C1c2ccccc2Oc2ccccc21)c1ccc(C)cc1` (stereo not drawn), with -19.2%; and `CCC1C=C(c2ccccc2)C=CN=C1N(CC)CC` (stereo not drawn), with -9.28%.
To `Cc1ccc(-c2cc(C(=O)N/N=C/C=C/c3ccccc3)n[nH]2)o1` belongs -21.8%; to `N/C(=N\OC(=O)N1c2ccccc2Sc2ccccc21)c1ccc(Br)cc1`, -113% (active); to `C=CCOc1ccc(/C=N/n2cncn2)cc1OC`, 5.24%.
Consider `CCCCN(CC)C(=S)Nc1ccc2nc3n(c(=O)c2c1)CCCCC3`, for which the activity change (PNC), negative = inhibition is 41.2%.
To `Cc1ccc(C(=O)c2c(NC(=O)c3ccccc3)sc(C)c2C)cc1` belongs 71.1%.
To `Cc1ccccc1Nc1nc(N)nc(CSc2ccccc2)n1` belongs -3.06%; to `COc1ccccc1N1CCN(CCCCOc2ccc(F)cc2)CC1`, 11%; to `O=C(COC(=O)Cc1ccc(Br)cc1)Nc1c(F)c(F)c(F)c(F)c1F`, 16.2%.
To `O=C(c1ccccc1-c1ccccc1)N1CCOCC1` belongs -12%; to `COC(=O)c1cc(C(=O)OC)cc(N2C(=O)CC(N3CCN(c4ccccc4)CC3)C2=O)c1` (stereo not drawn), -94.7% (active).
With `C=CCNC(=O)/C=C/c1ccc(C(C)C)cc1`, the activity change (PNC), negative = inhibition is 29.5%.
As to `CCn1c(COc2cccc(OC)c2)nnc1SCC(=O)N1CCOCC1`, the activity change (PNC), negative = inhibition is -11.5%.
To `O=C(/C=C/c1ccc([N+](=O)[O-])cc1)NCCSCc1ccco1` belongs 85.9%.
To `Cc1noc(NS(=O)(=O)c2ccc(N/C=C/C(=O)c3ccccc3)cc2)c1C` belongs 34.4%; to `O=C(COC(=O)c1cc(=O)[nH]c2ccccc12)Nc1nc(-c2cccc(Br)c2)cs1`, 21.6%.
Take `O=C(c1ccc2c(c1)OCO2)N1CCOCC1`: the activity change (PNC), negative = inhibition is -100% (active).
Then `Cc1cc(C)cc(OCC(=O)Nc2nc3ccc([N+](=O)[O-])cc3s2)c1`, with 84.2%; and `Cc1ccnc(NS(=O)(=O)c2ccc(NC(=O)c3ccc(S(=O)(=O)N4CCOCC4)cc3)cc2)n1`, with -19.3%.
To `COc1ccccc1Oc1ccc(N/C=C2/CCCC2=O)cc1` belongs 39.1%; to `O=C(c1cc(Cl)cc(Cl)c1)N1CCC(=O)N(C(COCc2ccccc2)Cc2ccccc2)CC1` (stereo not drawn), 27.5%.
Then `CCCCCNC(=O)c1cccnc1SCC(=O)Nc1ccccc1OC`, with -119% (active).
For the compound `CC(NC(=O)CCC(=O)N1CCN(S(=O)(=O)c2ccc(Cl)cc2)CC1)c1ccccc1` (stereo not drawn), the activity change (PNC), negative = inhibition was -12.6%.
Then `COc1cccc(NC(=O)CN(C)S(=O)(=O)c2ccc(C)cc2)c1`, with -3.49%; and `O=C(COc1ccc(Cl)cc1)NCCSc1ccccc1`, with 8.59%.
Then `CCCOc1ccccc1C1CC(=O)Nc2cc3c(cc21)OCO3` (stereo not drawn), with -92% (active); and `CCOc1ccc(NC(=S)N2CCC(N(C)CC3CCCO3)CC2)cc1` (stereo not drawn), with 0.566%; and `COc1ccnc(Oc2ccccc2)n1`, with -12.4%.
Then `CC1CCN(C(=O)c2ccc(S(=O)(=O)Cc3cc(F)ccc3F)c([N+](=O)[O-])c2)CC1`, with 25.9%; and `CC(=O)Nc1ccc(N2C(=O)C3C4CC(=O)C(c5ccccc54)C3C2=O)cc1` (stereo not drawn), with 13.1%; and `Cc1nn(-c2ccccc2)c(Cl)c1/C=C/C(=O)c1ccc(O)cc1`, with -91.6% (active).
Turning to `COCCNC(=O)c1ccc(N2CCC3(CC2)OCCO3)c([N+](=O)[O-])c1`, the activity change (PNC), negative = inhibition was -24.5%.
Then `O=C(CSCc1ccc(Cl)cc1)N1CCN(Cc2ccc3c(c2)OCO3)CC1`, with -86.5% (active); and `Cc1ccn(-c2cccc(-n3ccc(C)n3)n2)n1`, with -4.25%.
To `O=C(COc1ncnc2c(Cl)cc(Cl)cc12)N1CCN(S(=O)(=O)c2ccccc2)CC1` belongs 25.7%; to `CC(=O)c1ccc(OCCN2CCOCC2)cc1`, 20.1%.
`CCOC(=O)N1CCN(C(=O)C2CCN(Cc3ccc(OC)cc3OC)CC2)CC1`: the activity change (PNC), negative = inhibition was 33.2%.
Then `O=C(NC1CCC(O)CC1)c1ccc(S(=O)(=O)NCc2ccco2)cc1` (stereo not drawn), with -13.5%; and `CN(C)c1ccc(/C=N/N(Cc2ccccc2)c2ccccc2)cc1`, with -6.4%; and `Cc1cc(=O)oc2cc(OCC3CC(c4ccccc4Cl)=NO3)ccc12` (stereo not drawn), with -89.5% (active).
Take `Cc1ccc(O)c(CNc2nc3ccccc3n2C)c1`: the activity change (PNC), negative = inhibition is -1.77%.
To `N#CCCN1CCN(S(=O)(=O)c2ccc(S(=O)(=O)N3CCCC3)cc2)CC1` belongs -15%; to `CN(C)CCNC(=O)Cc1ccc([N+](=O)[O-])cc1`, 15.1%.
Consider `O=C(Oc1ccccc1Cl)c1ccc(N2CCOCC2)c([N+](=O)[O-])c1`, for which the activity change (PNC), negative = inhibition is 20.3%.
Then `COC(=O)C1=C(C)N(c2ccc(Br)cc2)C(=O)/C1=C\c1ccco1`, with -80.8% (active).
For `Cc1ccsc1C(=O)N/N=C/c1ccc([N+](=O)[O-])cc1`, the activity change (PNC), negative = inhibition is -4.41%.
For the compound `O=C(CSCc1ccc(Cl)cc1)N1CCCCC1`, the activity change (PNC), negative = inhibition was 0.451%.
Regarding `Cc1cc(C)c2c(n1)sc1c(=O)n(-c3ccccc3)c(=O)[nH]c12`, the activity change (PNC), negative = inhibition was 19.8%.
Then `CONc1nc2nonc2nc1NOC`, with 47%; and `O=c1c2c(ncn1Cc1ccccc1)nc1n2CCC1`, with -8.18%.
To `Cn1c2ccccc2c(=O)c2c(=O)n(Cc3ccco3)c(COc3ccccc3)nc21` belongs -87% (active); to `Cc1ccc(C(C)(C)C)c(OCCCCN2CCCC2)c1`, -12.5%; to `CNC(=O)CSc1nnnn1-c1ccc(C)cc1C`, -10.4%.
For `N=c1c2c(-c3ccccc3)c(-c3ccccc3)oc2ncn1Cc1ccco1`, the activity change (PNC), negative = inhibition was 34.2%.
Turning to `Cn1c(=O)cc(OCCCC(=O)N2CCN(Cc3ccc4c(c3)OCO4)CC2)c2ccccc21`, the activity change (PNC), negative = inhibition was 19.5%.
Then `Cc1ccc(C2=NN(C(=O)CSc3nc(N)cc(N)n3)C(c3ccco3)C2)cc1` (stereo not drawn), with -113% (active); and `O=C(NC(CC(=O)N1CCN(c2ccccc2)CC1)c1ccccc1)c1ccccc1Cl` (stereo not drawn), with -9.01%.
